IMPase Li inh: qHTS Assay for Identifying the Cell-Membrane Permeable IMPase Inhibitors: Potentiation with Lithium; Potency, µM (doses to about 59.4 µM), without a hit: top-dose activity, negative = IMPase inhibition, usual class: inhibitors; CHO-M1 cells, IP1 TR-FRET (IP-One), carbachol + lithium; AID 1457, 2008; 0.35% of 210,000 active;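 further: IP1 builds up when IMPase is blocked and the TR-FRET signal falls; potency means the concentration at half of the fitted maximal effect; plate controls were basal vehicle for no effect and high inhibitor control for full effect; nearly all actives have a fitted effect of over 50% in size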
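CHO cells stably expressing M1 receptor (2000/well, cultured 16–30 h) treated 30 min at 37C with compound plus low lithium. Cytosolic IP1 by TR-FRET (665/620 ratio and 620 channel) after 10 min lysis; AC50 by Hill fit.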
ALDH1A1 block: qHTS Assay for Inhibitors of Aldehyde Dehydrogenase 1 (ALDH1A1); Aldehyde dehydrogenase 1A1 (Homo sapiens), P00352; Purified ALDH1A1, NADH fluorescence, propionaldehyde substrate; Potency, µM (doses to about 75.3 µM), without a hit: top-dose activity, negative = inhibition, usual class: inhibitors; 7.3% of 220,000 active; AID 1030, 2008; active means well fitted inhibition curve with a large enough effect, not every such curve was filed as active; inconclusive means small, poorly fitted or top-dose-only effect, or another doubt; inactive means no such curve, though single readings can be large or run the other way;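 further: potency means the concentration at half of the fitted maximal effect; plate controls were no enzyme wells and a reference inhibitor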
IMPase inh: qHTS Assay for Identifying the Cell-Membrane Permeable IMPase Inhibitors | AID 901, 2007 | 120,000 tested, under 10 active | Inositol monophosphatase 1 (Rattus norvegicus), P97697 | inhibition (IP1 accumulation), % at 46.1 µM | CHO-M1 cells, IP1 accumulation, HTRF TR-FRET ratio; active means well fitted curve in the direction sought with a large enough effect in the signal ratio, not every such curve was filed as active; inconclusive means small, poorly fitted or top-dose-only effect, or a change in a side signal; inactive means no such curve, though single readings can be large or run the other way; the % refers to the signal ratio;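 further: cells stimulated with carbachol in lithium chloride buffer; plate controls were DMSO basal wells for no effect and reference inhibitor wells for full effect; higher means more IMPase inhibition seen as more IP1 and lower FRET ratio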
Target sequence (P97697 whole entry, looked up): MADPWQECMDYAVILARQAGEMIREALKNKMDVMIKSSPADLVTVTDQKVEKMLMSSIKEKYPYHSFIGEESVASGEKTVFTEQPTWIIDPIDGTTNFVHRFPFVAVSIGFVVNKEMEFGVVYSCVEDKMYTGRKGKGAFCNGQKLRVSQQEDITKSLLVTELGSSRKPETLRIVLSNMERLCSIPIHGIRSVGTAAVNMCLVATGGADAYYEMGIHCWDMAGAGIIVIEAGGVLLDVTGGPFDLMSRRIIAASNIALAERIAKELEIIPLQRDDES
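Measured: the HTRF emission ratio (665/620 nm) plus the 620 nm donor channel, each fitted to the Hill equation to give AC50. Cells were CHO-M1 given compounds up to 46 uM and a 30 min carbachol stimulation at 37C.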
PNC assembly inh: High Content Assay for Compounds that inhibit the Assembly of the Perinucleolar Compartment; PC3M PTB-GFP, PNC prevalence imaging, 16 h; hits give low values; AID 2417, 2010; activity change (PNC), negative = inhibition, % at 10 µM; 3.1% of 140,000 active;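 active means readout at or below -70, meaning at least 70% loss of cells showing the perinucleolar compartment, a nuclear body marking cancer cells; inconclusive means readout between -30 and a set limit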;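 further: plate controls were DMSO wells for no effect and camptothecin positive control wells for full effect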
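Read-out is percentage of cells bearing a perinucleolar compartment, from automated 20x imaging of fixed, Hoechst-stained PC3M PTB-GFP cells. Cells were seeded 4 h, then exposed 16 h to compound (23 nl of library stock) in duplicate plates.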
HPGD block: qHTS Assay for Inhibitors of HPGD (15-Hydroxyprostaglandin Dehydrogenase); Potency, µM, for inactives: top-dose activity change, negative = inhibition, hits mostly inhibitors; 4.3% of 150,000 active; 15-hydroxyprostaglandin dehydrogenase [NAD(+)] (Homo sapiens), P15428; AID 894, 2007; purified HPGD, NADH fluorescence kinetic, PGE2 substrate; active means well fitted inhibition curve with a large enough effect, not every such curve was filed as active; inconclusive means small, poorly fitted or top-dose-only effect, or another doubt; inactive means no such curve, though single readings can be large or run the other way; further: potency means the concentration at half of the fitted maximal effect
Target sequence (P15428 whole entry, looked up): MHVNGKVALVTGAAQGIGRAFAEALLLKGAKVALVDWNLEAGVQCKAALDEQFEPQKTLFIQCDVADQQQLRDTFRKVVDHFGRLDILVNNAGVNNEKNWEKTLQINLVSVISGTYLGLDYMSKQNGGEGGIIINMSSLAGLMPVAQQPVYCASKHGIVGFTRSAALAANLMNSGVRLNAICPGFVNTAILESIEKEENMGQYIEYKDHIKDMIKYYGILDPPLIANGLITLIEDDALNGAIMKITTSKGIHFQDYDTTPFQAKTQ
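20 nM HPGD preincubated 15 min at room temperature with compound in 50 mM Tris-HCl pH 8, 0.01% Tween 20. Started with 1 mM NAD+ and 30 uM prostaglandin E2; NADH fluorescence (360/450 nm) read 5 times over 30-s intervals, last minus first.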
NPSR antag: qHTS Assay for Antagonists of the Neuropeptide S Receptor: cAMP Signal Transduction. Q6W5P4. CHO-NPSR cells, cAMP TR-FRET, antagonist mode. Potency, µM (titrated, usually from 38.3 µM), for the others: top-dose activity change, negative = inhibition, usual class: inhibitors. 1% of 220,000 active. AID 1461, 2008; further: potency means the concentration at half of the fitted maximal effect; nearly all actives have a fitted effect of over 50% in size
An asterisk follows results filed as active; ? = inconclusive; nt = not tested or not shown; [ ] = dose if it differs, or a comment. Hits are enriched below; roughly 11% of the tested compounds scored in any of these assays. Unless noted, the call rests on the fitted dose curve; in most records, active means well fitted curve in the direction sought with a large enough effect; inconclusive means small, poorly fitted or top-dose-only effect, or another doubt; inactive means no such curve, though single readings can be large; an effect the other way counts as inactive or inconclusive. Unless noted, on the % scale 0 is the no-effect control and ±100 the full control effect.

SMILES	IMPase Li inh	ALDH1A1 block	IMPase inh	PNC assembly inh	HPGD block	NPSR antag
CC1=C(SCCC#N)S/C(=C2\SC(C)=C(SCCC#N)S2)S1	3.9%[38.3 µM]	5.01µM*	7.5	37.6	17.8µM*	-26.2%[46.1 µM]
CC(=O)Nc1ccc(S(=O)(=O)NC(CC(=O)O)c2ccc(C)cc2)cc1 (stereo not given)	nt	nt	nt	nt	nt	15.6%
Cc1ccc(C2CC(c3ccccc3)=NN2C(=S)Nc2ccccc2)o1 (stereo not given)	-5.7%[38.3 µM]	2µM*	-0.9	-87.7*	17.8µM*	?
Cc1nnc(SCC(=O)N2c3ccccc3CC2C)[nH]c1=O (stereo not given)	-15.3%	11.2µM*	nt	46.5	-26.1%	6.9%
O=C(c1ccc(N2CCC3(CC2)OCCO3)c([N+](=O)[O-])c1)N1CCOCC1	1.9%	-7.1%	nt	nt	nt	18.9%
Oc1ccc(-c2nc(=S)[nH][nH]2)cc1	7.9%	?	5.9	-27.5	?	-23.2%[46.1 µM]
Cc1cc(C(F)(F)F)c2c(N)c(C(=O)Nc3cc(C)on3)sc2n1	11.2µM*	?	-9.8	7.6	-13.0%	?
CCNc1oc(COc2ccccc2F)nc1C#N	-10.3%[38.3 µM]	?	4.7	-12.5	14.1µM*	6.9%[7.67 µM]
Cc1cc(N2CCC(C)CC2)nc(SCC(=O)c2ccccc2)n1	12.8%	14.1µM*	12.7	-118.9*	-9.7%	-48.9%
O=C(CCS(=O)(=O)c1cccc2nonc12)NCCc1ccccc1	13.4%[38.3 µM]	22.4µM*	-5.1	?	-7.9%	-11.3%[46.1 µM]
Cc1ccc(-n2ncc3c(=O)[nH]c(SCC(=O)N4CCCC4)nc32)cc1C	-2.5%	-1.1%	nt	21.4	15.8µM*	-13.8%
Cc1cccc(C)c1N=C1SC(CC(=O)Nc2c(C)cccc2C)C(=O)N1CCc1ccccn1 (stereo not given)	2.8%	1.6%	nt	-112.2*	-6.3%	-23.2%
CCN1CCN(Cc2c(O)ccc3c2O/C(=C\c2ccc(C)cc2)C3=O)CC1	1.9%	-6.8%	nt	nt	nt	10µM*
CCCC(=O)c1ccc(N2CCN(C(=O)c3ccccc3)CC2)c(F)c1	32.5%[38.3 µM]	?	16.3	15.3	-22.0%	-15.1%[46.1 µM]
Cc1nnc(SCC(=O)NCC2CCCO2)n1-c1ccccc1 (stereo not given)	-12.0%[38.3 µM]	?	-9.7	-118.1*	-18.9%	1.4%[46.1 µM]
O=C(O)c1cccc(-c2ccc(/C=N/NC(=O)c3cccnc3)o2)c1	17.6%	?	nt	-83.4*	?	-26.6%
Cc1ccc(S(=O)(=O)c2nc(-c3ccco3)oc2NCC2CCCO2)cc1 (stereo not given)	-3.7%	10µM*	nt	13.1	-16.6%	-11.4%
Cc1ccc2cc(C(c3nnnn3C3CCCC3)N(Cc3ccccc3)Cc3ccco3)c(=O)[nH]c2c1 (stereo not given)	8.5%[38.3 µM]	?	3.8	-29.6	?	?
CCC1(CC)C(=O)NC(=O)NC1=Nc1ccccc1	-1.6%	-5.5%	nt	26.2	-12.6%	17.3%
Cc1cc(C)cc(OC(C)c2ccnc3nc(/N=C/N(C)C)nn23)c1 (stereo not given)	-24.1%[38.3 µM]	?	4.1	-23.8	?	-14.4%[46.1 µM]
CCc1ccc(Nc2nnc(SCC(=O)Nc3cccc(S(=O)(=O)NC4=NCCCCC4)c3)s2)cc1	-1.0%	17.8µM*	nt	0.0	?	1.2%
Cc1cccc(Nc2nc(N)nc(CC(=O)CSc3ccc(Cl)cc3)n2)c1	0.1%	-15.2%	nt	-17.9	-6.1%	-32.7%
O=C(Nc1cccc2c1C(=O)NC2=O)c1ccc(S(=O)(=O)N2CCCC2)cc1	-1.4%[38.3 µM]	?	-8.4	-110.7*	?	9.9%[46.1 µM]
CC(C)OC(=O)c1cccc(NC(=O)CSc2nnc(N)s2)c1	-4.6%	?	nt	nt	nt	13.7%
CCn1c(CNC(=O)Cc2ccc(OC)cc2)nnc1SCC(=O)c1ccc(Br)cc1	12.9%[38.3 µM]	?	-7.2	-4.8	-11.1%	-7.6%[46.1 µM]

Screening results as filed in PubChem BioAssay.
